Values joined by “and” are separate entries in the source; they are usually repeats but may differ in a detail not shown here. Equal values may be shown once. In all, about 300,000 compounds went through this assay and about 310 (0.1%) were called active. Rule as the data show it: active = fluorescence inhibition mostly above about 23% (no sharp cut-off); inactive = mostly below about 17%. What follows is part of a selection rich in actives, with near analogues and random picks from the rest.
Assay: hypoxia reporter signal reduction in M. tuberculosis – fluorescence, absorbance growth readout, primary screen (AID 1159583)
Details: M. tuberculosis hypoxia-regulated fluorescent reporter, stronger effect = higher value, concentration not given here; growth inhibition: measured here: M. tuberculosis growth (absorbance)

SMILES	fluorescence inhibition	growth inhibition
O=C(CCCC(=O)NN=Cc1ccccc1C(=O)O)NN=Cc1ccccc1C(=O)O	3.15% (inactive)	3.53%
CCC(=NNC(=O)CSCc1ccccc1Br)c1ccc2c(c1)OCCO2	0.753% (inactive)	1.89%
CCOc1c2ccc(C(=O)NC(C)C3CCCCC3)cc2nn1CCOC (configuration not stated)	1.7% (inactive)	7.24%
CN1CCN(C(=O)C2=CC(c3ccccc3)CC(OCc3ccc(CO)cc3)O2)CC1 (configuration not stated)	10.4% (inactive) and -0.342% (inactive)	12.8% and -5.24%
COc1ccc(C(=O)NN=Cc2ccc(OC(=O)c3cccc4ccccc34)c([N+](=O)[O-])c2)cc1	8.45% (inactive)	6.08%
Cc1ccccc1C1=N/C(=C/c2cccnc2)C(=O)O1	-4.88% (inactive)	6.23%
OCC1OC(O)C(O)C1O (configuration not stated)	1.54% (inactive)	-8.94%
COc1ccc(OC)c(C=NNC(=O)c2[nH]ncc2Br)c1	17.8% (inactive)	3.99%
CC(=NNC(=O)c1cc(-c2cccnc2)nc2ccccc12)c1ccc(O)cc1O	2.22% (inactive)	2.87%
Cc1ccc(C2C3C(=O)N(C)C(=O)C3[C@]3(C)C(=O)N(CC4CC4)CC(=O)N23)o1 (some centres not stated)	3.26% (inactive)	-2.47%
COc1cccc(CNC(=O)CN2C(=O)NC(Cc3ccccc3)(c3ccccc3)C2=O)c1 (configuration not stated)	26.4% (active)	52.7%
O=C1N=C(N2CCOCC2)S/C1=C\C=C/c1ccccc1	16.7% (inactive)	6.03%
CCOC(=O)c1cc(C)sc1N=CC1C(=O)CC(C)(C)CC1=O	5.08% (inactive)	4.24%
CC(=O)OCC1OC(CC=NOCC(O)C2OC3OC(C)(C)OC3C2O)C=CC1OC(C)=O (configuration not stated)	9.33% (inactive)	7.61%
C#CCOCCOCCOCCNc1nc(N2CCN(C(=O)C(CCC(=O)O)n3cc(C(N)Cc4ccc(O)cc4)nn3)CC2)nc(N2CCN(C(=O)C(C(C)CC)n3cc(C(N)CO)nn3)CC2)n1 (configuration not stated)	8.78% (inactive)	6.78%
C/C(C=NNC(=O)c1ccncc1)=C\c1ccccc1	16.5% (inactive)	7.43%
CN1CCSC1=CC=C1C(=O)N(C)C(=S)N1C	41.3% (active)	10.5%
COc1ccc(C=NNc2nc3ccccc3[nH]2)c(OC)c1OC	1.22% (inactive)	-0.982%
CCN(CC)c1ccc(C=NNS(=O)(=O)c2cccc([N+](=O)[O-])c2)cc1	-5.38% (inactive)	0.14%
CCN1C(=O)C2C(c3ccc(-c4cccc(Cl)c4)cc3)N[C@@](C)(C(=O)OC)C2C1=O (some centres not stated)	8.93% (inactive)	17.5%
CCOC(=O)NN=CC=Cc1ccco1	5.07% (inactive)	6.05%

— PubChem BioAssay AID1159583 (ICCB-Longwood Screening Facility, Harvard Medical School, 2016)
